Test results reported in the supplement of paper PMC13380429.

Test system: Vero E6 infected with SARS-CoV-2
Experiment: inhibition of SARS-CoV-2 cytopathic effect; higher = more antiviral protection, active = above 15
Conditions: 48 h

Measured: inhibition of SARS-CoV-2 cytopathic effect

CC(C)(C)/[N+]([O-])=C/c1ccc(S(=O)(=O)O)cc1S(=O)(=O)O
inactive: 1 nM -1.02% | 8.33 nM -0.15% | 100 nM -0.41% | 833.33 nM 0.47% | 10000 nM 0.8%

CC(=O)SCCC(=O)N1[C@H](C)CCC[C@@H]1C(=O)O [methiopril]
inactive: 1 nM -1.78% | 8.33 nM -1.6% | 100 nM 3.1% | 833.33 nM 0.4% | 10000 nM 1.04%

Nc1ncn([C@@H]2O[C@H](CO)[C@@H](O)[C@H]2O)c(=O)n1 [azacitidine]
inactive: 1 nM -3.6% | 8.33 nM 0.66% | 100 nM 0.98% | 833.33 nM -0.22% | 10000 nM 0.95%

Cc1ccc(/N=C/N(C)/C=N/c2ccc(C)cc2C)c(C)c1 [amitraz]
inactive: 1 nM -1.29% | 8.33 nM -0.98% | 100 nM -1.78% | 833.33 nM -1.85% | 10000 nM 0.1%
